# Data reported in the supplement of paper PMC12282887.
# ± gives the standard deviation of the averaged measurements.
# Legend:
# Test in all cases: promoter activity interaction Z-score (Lux/OD deviation from empty-vector control); higher = stronger promoter induction by the compound
# [1] = tested on: E. coli BW25113 acrABp lux reporter
# Summary of the method: (§1)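 E. coli BW25113 (wild type or marA, soxS or rob deletion) carrying low-copy luxCDABE promoter reporters grew in 40 µl LB Lennox in 384-well plates at 37°C. Each compound was tested at four 1:2 dilutions in biological duplicates. OD600 and luminescence were read every 30 min for 12 h. Areas were taken over 0–8 h (wild type) or 1–9 h (mutants), and wells below 10% of median growth area were removed. The score is the Z-transformed residual of growth-normalised luminescence fitted against the empty-vector control.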
# [2] = tested on: E. coli BW25113 marRABp lux reporter
# Summary of the method: as §1
# [3] = tested on: E. coli BW25113 micFp lux reporter
# Summary of the method: as §1
# [4] = tested on: E. coli BW25113 ompFp lux reporter
# Summary of the method: as §1
# [5] = tested on: E. coli BW25113 robp lux reporter
# Summary of the method: as §1
# [6] = tested on: E. coli BW25113 soxSp lux reporter
# Summary of the method: as §1
# [7] = tested on: E. coli BW25113 tolCp lux reporter
# Summary of the method: as §1
# [8] = 22.5 µg/ml, genetic background: wild type
# [9] = 22.5 µg/ml, genetic background: ΔmarA
# [10] = 22.5 µg/ml, genetic background: Δrob
# [11] = 22.5 µg/ml, genetic background: ΔsoxS
# [12] = 45 µg/ml, genetic background: wild type
# [13] = 45 µg/ml, genetic background: ΔmarA
# [14] = 45 µg/ml, genetic background: Δrob
# [15] = 45 µg/ml, genetic background: ΔsoxS
# [16] = 90.1 µg/ml, genetic background: wild type
# [17] = 90.1 µg/ml, genetic background: ΔmarA
# [18] = 90.1 µg/ml, genetic background: Δrob
# [19] = 90.1 µg/ml, genetic background: ΔsoxS
# [20] = 180.2 µg/ml, genetic background: wild type
# [21] = 180.2 µg/ml, genetic background: ΔmarA
# [22] = 180.2 µg/ml, genetic background: Δrob
# [23] = 180.2 µg/ml, genetic background: ΔsoxS
smiles,measurement,setting,value
CC(=O)Oc1ccccc1C(=O)O [Acetylsalicylic acid],promoter activity interaction Z-score,[1]; [8],-0.0985 ± 0.4
same,promoter activity interaction Z-score,[1]; [9],-0.517 ± 0.098
same,promoter activity interaction Z-score,[1]; [10],-0.0077 ± 0.088
same,promoter activity interaction Z-score,[1]; [11],-0.0154 ± 0.64
same,promoter activity interaction Z-score,[1]; [12],-0.074 ± 0.32
same,promoter activity interaction Z-score,[1]; [13],0.0467 ± 0.55
same,promoter activity interaction Z-score,[1]; [14],0.166 ± 0.1
same,promoter activity interaction Z-score,[1]; [15],0.231 ± 0.27
same,promoter activity interaction Z-score,[1]; [16],-0.285 ± 0.52
same,promoter activity interaction Z-score,[1]; [17],-0.333 ± 1.1
same,promoter activity interaction Z-score,[1]; [18],-0.137 ± 0.07
same,promoter activity interaction Z-score,[1]; [19],0.467 ± 0.76
same,promoter activity interaction Z-score,[1]; [20],0.092 ± 0.075
same,promoter activity interaction Z-score,[1]; [21],-0.505 ± 0.22
same,promoter activity interaction Z-score,[1]; [22],0.377 ± 0.044
same,promoter activity interaction Z-score,[1]; [23],1.71 ± 1.2
same,promoter activity interaction Z-score,[2]; [8],0.161 ± 0.7
same,promoter activity interaction Z-score,[2]; [9],0.108 ± 0.13
same,promoter activity interaction Z-score,[2]; [10],0.479 ± 0.51
same,promoter activity interaction Z-score,[2]; [11],0.261 ± 0.009
same,promoter activity interaction Z-score,[2]; [12],0.512 ± 0.54
same,promoter activity interaction Z-score,[2]; [13],0.152 ± 0.14
same,promoter activity interaction Z-score,[2]; [14],0.623 ± 0.14
same,promoter activity interaction Z-score,[2]; [15],0.318 ± 0.23
same,promoter activity interaction Z-score,[2]; [16],0.0791 ± 0.33
same,promoter activity interaction Z-score,[2]; [17],-0.0396 ± 0.066
same,promoter activity interaction Z-score,[2]; [18],0.404 ± 0.071
same,promoter activity interaction Z-score,[2]; [19],0.469 ± 0.2
same,promoter activity interaction Z-score,[2]; [20],1.81 ± 0.28
same,promoter activity interaction Z-score,[2]; [21],1.65 ± 0.22
same,promoter activity interaction Z-score,[2]; [22],2.07 ± 0.099
same,promoter activity interaction Z-score,[2]; [23],1.89 ± 0.43
same,promoter activity interaction Z-score,[3]; [8],0.2 ± 0.11
same,promoter activity interaction Z-score,[3]; [9],0.0379 ± 0.26
same,promoter activity interaction Z-score,[3]; [10],0.404 ± 0.28
same,promoter activity interaction Z-score,[3]; [11],0.0828 ± 0.038
same,promoter activity interaction Z-score,[3]; [12],0.294 ± 0.19
same,promoter activity interaction Z-score,[3]; [13],0.0785 ± 0.071
same,promoter activity interaction Z-score,[3]; [14],0.518 ± 0.31
same,promoter activity interaction Z-score,[3]; [15],0.285 ± 0.12
same,promoter activity interaction Z-score,[3]; [16],0.237 ± 0.08
same,promoter activity interaction Z-score,[3]; [17],0.0592 ± 0.067
same,promoter activity interaction Z-score,[3]; [18],1.19 ± 0.68
same,promoter activity interaction Z-score,[3]; [19],0.855 ± 0.27
same,promoter activity interaction Z-score,[3]; [20],1.38 ± 0.096
same,promoter activity interaction Z-score,[3]; [21],0.189 ± 0.12
same,promoter activity interaction Z-score,[3]; [22],2.72 ± 0.048
same,promoter activity interaction Z-score,[3]; [23],2.65 ± 0.019
same,promoter activity interaction Z-score,[4]; [8],0.15 ± 0.52
same,promoter activity interaction Z-score,[4]; [9],-0.0334 ± 0.0097
same,promoter activity interaction Z-score,[4]; [10],-0.332 ± 0.11
same,promoter activity interaction Z-score,[4]; [11],-0.533 ± 0.19
same,promoter activity interaction Z-score,[4]; [12],0.0711 ± 0.62
same,promoter activity interaction Z-score,[4]; [13],-0.0561 ± 0.37
same,promoter activity interaction Z-score,[4]; [14],-0.229 ± 0.49
same,promoter activity interaction Z-score,[4]; [15],-0.162 ± 0.16
same,promoter activity interaction Z-score,[4]; [16],-0.597 ± 0.69
same,promoter activity interaction Z-score,[4]; [17],-0.411 ± 0.14
same,promoter activity interaction Z-score,[4]; [18],-0.956 ± 0.38
same,promoter activity interaction Z-score,[4]; [19],0.0662 ± 0.72
same,promoter activity interaction Z-score,[4]; [20],-0.594 ± 0.36
same,promoter activity interaction Z-score,[4]; [21],-0.771 ± 0.14
same,promoter activity interaction Z-score,[4]; [22],-0.628 ± 0.52
same,promoter activity interaction Z-score,[4]; [23],-0.165 ± 0.36
same,promoter activity interaction Z-score,[5]; [8],0.17 ± 0.36
same,promoter activity interaction Z-score,[5]; [9],-0.635 ± 0.24
same,promoter activity interaction Z-score,[5]; [10],0.299 ± 0.26
same,promoter activity interaction Z-score,[5]; [11],-0.394 ± 1.1
same,promoter activity interaction Z-score,[5]; [12],0.406 ± 0.86
same,promoter activity interaction Z-score,[5]; [13],0.328 ± 0.074
same,promoter activity interaction Z-score,[5]; [14],0.109 ± 1.1
same,promoter activity interaction Z-score,[5]; [15],0.454 ± 0.65
same,promoter activity interaction Z-score,[5]; [16],-0.235 ± 0.3
same,promoter activity interaction Z-score,[5]; [17],0.332 ± 0.19
same,promoter activity interaction Z-score,[5]; [18],-0.142 ± 0.65
same,promoter activity interaction Z-score,[5]; [19],0.2 ± 0.77
same,promoter activity interaction Z-score,[5]; [20],-0.797 ± 0.23
same,promoter activity interaction Z-score,[5]; [21],-0.595 ± 0.25
same,promoter activity interaction Z-score,[5]; [22],-0.635 ± 0.52
same,promoter activity interaction Z-score,[5]; [23],-0.507 ± 0.57
same,promoter activity interaction Z-score,[6]; [8],0.245 ± 0.03
same,promoter activity interaction Z-score,[6]; [9],0.396 ± 0.012
same,promoter activity interaction Z-score,[6]; [10],0.336 ± 0.03
same,promoter activity interaction Z-score,[6]; [11],0.386 ± 0.52
same,promoter activity interaction Z-score,[6]; [12],0.214 ± 0.2
same,promoter activity interaction Z-score,[6]; [13],0.405 ± 0.076
same,promoter activity interaction Z-score,[6]; [14],0.388 ± 0.19
same,promoter activity interaction Z-score,[6]; [15],0.494 ± 0.84
same,promoter activity interaction Z-score,[6]; [16],0.119 ± 0.042
same,promoter activity interaction Z-score,[6]; [17],0.218 ± 0.23
same,promoter activity interaction Z-score,[6]; [18],0.406 ± 0.2
same,promoter activity interaction Z-score,[6]; [19],0.157 ± 0.64
same,promoter activity interaction Z-score,[6]; [20],0.054 ± 0.12
same,promoter activity interaction Z-score,[6]; [21],0.327 ± 0.073
same,promoter activity interaction Z-score,[6]; [22],0.525 ± 0.097
same,promoter activity interaction Z-score,[6]; [23],0.502 ± 1.1
same,promoter activity interaction Z-score,[7]; [8],0.458 ± 0.6
same,promoter activity interaction Z-score,[7]; [9],-1.26 ± 1.6
same,promoter activity interaction Z-score,[7]; [10],-0.642 ± 0.11
same,promoter activity interaction Z-score,[7]; [11],0.238 ± 0.11
same,promoter activity interaction Z-score,[7]; [12],0.0937 ± 0.17
same,promoter activity interaction Z-score,[7]; [13],0.783 ± 0.48
same,promoter activity interaction Z-score,[7]; [14],0.602 ± 0.1
same,promoter activity interaction Z-score,[7]; [15],0.898 ± 0.65
same,promoter activity interaction Z-score,[7]; [16],0.202 ± 0.78
same,promoter activity interaction Z-score,[7]; [17],1.21 ± 0.39
same,promoter activity interaction Z-score,[7]; [18],1.08 ± 0.51
same,promoter activity interaction Z-score,[7]; [19],1.29 ± 0.033
same,promoter activity interaction Z-score,[7]; [20],-0.456 ± 0.15
same,promoter activity interaction Z-score,[7]; [21],-0.659 ± 0.06
same,promoter activity interaction Z-score,[7]; [22],1.91 ± 0.78
same,promoter activity interaction Z-score,[7]; [23],2.01 ± 0.4
